From PubChem BioAssay

Columns and labels:
[1] = molecular target: Tumor necrosis factor receptor superfamily member 10B (Homo sapiens) (UniProt O14763); experiment: caspase-8 TRAIL sensitization, hit retest, confirmation, cell-based, NB7+caspase-8, with/without TRAIL, luminescence panel (AID 651596); settings: NB7 neuroblastoma + caspase-8, TRAIL sensitization, luminescence viability, with TRAIL, mean of runs, at 10 µM, stronger effect = higher value
[2] = as above; settings: NB7 neuroblastoma + caspase-8, without TRAIL, luminescence viability, without TRAIL, mean of runs, at 10 µM
[3] = molecular target: Tumor necrosis factor receptor superfamily member 10B (Homo sapiens) (UniProt O14763); experiment: TRAIL sensitizers in caspase-8 expressing neuroblastoma cells, dose response, NB7 cells plus caspase-8, luminescence, panel (AID 652002); settings: NB7 neuroblastoma +caspase-8, TRAIL sensitization, luminescence viability, NB7+Caspase-8, with TRAIL, run 1; at 12.5 µM (top of the series)
[4] = molecular target: Tumor necrosis factor receptor superfamily member 10B (Homo sapiens) (UniProt O14763); experiment: as above; settings: NB7 neuroblastoma +caspase-8, TRAIL sensitization, luminescence viability, NB7+Caspase-8, with TRAIL, run 2; at 12.5 µM (top of the series)
[5] = as above; settings: NB7 neuroblastoma +caspase-8, no TRAIL, compound-alone cytotoxicity counter-screen, luminescence viability, NB7+Caspase-8, run 1; at 12.5 µM (top of the series) unless noted
[6] = as above; settings: NB7 neuroblastoma +caspase-8, no TRAIL, compound-alone cytotoxicity counter-screen, luminescence viability, NB7+Caspase-8, run 2; at 12.5 µM (top of the series) unless noted

Sequence of Tumor necrosis factor receptor superfamily member 10B (Homo sapiens) (O14763 whole entry, looked up): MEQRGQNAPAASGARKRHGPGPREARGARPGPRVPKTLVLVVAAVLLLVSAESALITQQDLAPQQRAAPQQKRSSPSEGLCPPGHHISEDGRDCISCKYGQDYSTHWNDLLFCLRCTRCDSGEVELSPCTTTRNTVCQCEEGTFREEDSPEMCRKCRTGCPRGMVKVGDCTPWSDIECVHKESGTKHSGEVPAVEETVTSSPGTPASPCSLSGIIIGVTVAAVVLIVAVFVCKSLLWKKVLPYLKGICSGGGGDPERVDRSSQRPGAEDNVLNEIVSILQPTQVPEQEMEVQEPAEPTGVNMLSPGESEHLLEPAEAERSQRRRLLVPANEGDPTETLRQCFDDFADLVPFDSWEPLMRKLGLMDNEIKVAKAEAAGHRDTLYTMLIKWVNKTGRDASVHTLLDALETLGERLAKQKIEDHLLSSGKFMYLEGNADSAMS

| SMILES | activity [1] [%] | activity [2] [%] | activity, % sensitization [3] [%] | activity, % sensitization [4] [%] | activity, % sensitization [5] [%] | activity, % sensitization [6] [%] |
| --- | --- | --- | --- | --- | --- | --- |
| C#CC(=O)CC1(CN(Cc2ccccc2)C(=O)OC(C)(C)C)CCCCC1 | 97.7 | 49.4 | 78.9 | 34.5 | 89.9 | 57.8 |
| CCOc1ccc2nc(NC(=O)c3cccc(-c4cc5ccccc5oc4=O)c3)sc2c1 | 56.2 | 31.1 | -26.2 | -15.7 | -20.2 | -25.4 |
| CN(C)S(=O)(=O)c1ccc(C(=O)Nc2nnc(SCC(=O)NCC3CCCO3)s2)cc1 (stereo not drawn) | 49.1 | 38.5 | 30 | 32.3 | 4.27 | 28.4 |
| Cc1nc2cc(NC(=O)c3ccco3)ccc2n1C | 47.6 | 48 | 30.3 | 32.8 | -8.74 | 21.3 |
| COCCNC(=O)c1cc(-c2ccc(-c3ccccc3)cc2)nc2ccccc12 | 57.7 | 44.5 | 36.7 | 40.6 | 51 | 41.3 |
| CSc1nc(N)n2nc(-c3ccc(Cl)cc3)cc2n1 | 63.9 | 45.2 | -2.8 | -10.2 | 0.419 | -17.1 |
| COCCCn1c(C(=O)Nc2ccc3c(c2)OCO3)cc2c(=O)n3cccc(C)c3nc21 | 70.2 | 28.2 | -7.02 | -8.71 | -1.61 | -25.9 |
| Cc1ccc(-n2nnc(-c3cccnc3Cl)n2)cc1 | 56.4 | 47.5 | 33.6 | -11.1 | 12 | -10.2 |
| c1ccc(-c2cnc(-c3ccccn3)nn2)cc1 | 61.4 | 53.5 | 26.5 | 46.5 | 52.7 | 36.1 |
| Cc1ccc2c(c1)C(=NC1CCCCC1)c1cc3ccccc3nc1-2 | 62.8 | 51.2 | -15 | -9.21 | 10.4 | -8.89 |
| Cc1onc(-c2c(Cl)cccc2Cl)c1C(=O)ONC(=O)c1ccccc1 | 72.9 | 30.8 | 1.55 | -5.77 | -2.95 | -9.25 |
| Cc1ccc2c(c1)-c1nc3ccccc3cc1C2=NC1CCCCC1 | 49.6 | 41.6 | 26.1 | 46.1 | 4.61 | -9.3 |
| O=C1CCCc2nc(N3CCc4ccccc43)ncc21 | 45.5 | 25.6 | 22.4 | -9.35 | 0.829 | -3.85 |
| O=C(Nc1cnc2ccccn2c1=O)c1ccc(Cl)cc1Cl | 56 | 52.5 | 15.5 | 2.31 | -7.49 | -6.53 |
| O=C1c2ccc(Cl)cc2S(=O)(=O)c2cccc(C(=O)N3CCC(Cc4ccccc4)CC3)c21 | 70.8 | 26.7 | -6.25 | 3.7 | -20.1 | -5.15 |
| COc1ccc(/C(C)=N/Nc2nncc3ccccc23)cc1 | 59.6 | 49.8 | 19.4 | 54.6 | 27.1 | 10.8 |
| Cc1cc(N/N=C/c2ccccc2)nc(NCc2ccccc2)n1 | 53.9 | 41.1 | 30.4 | 39.6 | 5.63 | 26.4 |
| CC(C)C[C@H](NC(=O)c1nc[nH]c1C(=O)N[C@@H](CC(C)C)C(=O)OCc1ccccc1)C(=O)OCc1ccccc1 | 71.4 | 38.8 | -20.3 | 9.61 | 0.235 | -15.4 |
| Cc1cc(-c2ccccc2)nc(Nc2nc3c(C)cccc3c(=O)[nH]2)n1 | 59.1 | 38 | 41.7 | 10.5 | 22.2 | 5.22 |
| Fc1ccc(-c2cnn3c(-c4ccncc4)ccnc23)cc1 | 49.5 | 48.7 | -13.8 | -2.37 | 13.2 | -12.3 |
| O=C(Nc1ccc2ccccc2c1)c1ccc(Cl)cc1 | 63.1 | 51.3 | 33.9 | 31.4 | 13 | -8.49 |
| COc1ccccc1/C=C/C=N/n1c(-c2cc(-c3ccccc3)n[nH]2)n[nH]c1=S | 71.2 | 39.3 | -29.9 | -8.86 | 10.6 | -34.4 |
| CC(C)(C)OC(=O)NCc1ccc(NC(=O)c2nc[nH]c2C(=O)N[C@@H](Cc2ccccc2)C(=O)OCc2ccccc2)cc1 | 63.8 | 11.5 | -11 | 1.84 | -8.6 | -21.5 |
| CCOC(=O)C(=C1Nc2ccccc2N1)n1c(-c2cccnc2)nc2ccccc21 | 55.9 | 52 | 44.5 | 36.8 | -4.97 | 41.7 |
| NNC(=O)C1CCCn2c1nc1sc3c(c1c2=O)CCCC3 (stereo not drawn) | 51 | 52.8 | 5.3 | -9.76 | -17.6 | 12.5 |
| Cc1ccnc(NC(=O)Nc2ccc3c(c2)OCO3)c1 | 51 | 41 | 40.8 | 17 | 0.866 | -33.8 |
| O=C(c1cnc(Cl)c(Cl)c1)N1CCN(S(=O)(=O)c2ccc3ccccc3c2)CC1 | 45.5 | 25.1 | -9.83 | -9.66 | 3.76 | -5.02 |
| C(=C\c1ccco1)/c1nc2ccccc2[nH]1 | 57.9 | 31.6 | -0.105 | 5.08 | -6.68 | -0.982 |
